Assay results: PubChem BioAssay (NCI)
The panel holds about 79,000 compounds, 15% with a hit somewhere; the sample as a whole holds those more often. Calls of active or inactive are those of the source. Cut-off read from the data, not from the text of the source: active = growth inhibition above about 70%; inactive = the rest.

Assays:
[1] = NCI Yeast Anticancer Drug Screen. Data for the rad50 strain (AID 155);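 note: 0% = growth of vehicle-only cultures of the same strain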; conditions: S. cerevisiae rad50 strain growth inhibition; at 50.0 µM; hits give high values
In short: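 DNA repair mutant yeast, compound exposure, growth read-out; inhibition is taken relative to vehicle.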

[2] = NCI Yeast Anticancer Drug Screen. Data for the mec2-1 strain (AID 157); conditions: S. cerevisiae mec2-1 strain, at 50.0 µM, hits give high values
In short: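 mec2-1 yeast strain, carrying an alteration in DNA damage repair or cell cycle control, was exposed to compounds; growth inhibition was measured relative to vehicle-treated controls.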

[3] = NCI Yeast Anticancer Drug Screen. Data for the sgs1 mgt1 strain (AID 161);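 note: 0% = growth of cultures given vehicle only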; conditions: S. cerevisiae sgs1 mgt1 strain, at 50.0 µM, hits give high values
In short: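 This yeast growth screen uses a strain with defined DNA-repair lesions; compound-treated growth is compared with vehicle-treated growth.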

[4] = NCI Yeast Anticancer Drug Screen. Data for the cln2 rad14 strain (AID 165);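 note: 0% = growth equal to vehicle treated cultures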; conditions: S. cerevisiae cln2 rad14 strain, at 50.0 µM, hits give high values
In short: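 Yeast carrying cln2 and rad14 alterations (cell cycle control and DNA damage repair) were exposed to compounds. Growth inhibition was measured against vehicle-treated controls.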

[5] = NCI Yeast Anticancer Drug Screen. Data for the bub3 strain (AID 167); conditions: S. cerevisiae bub3 mutant strain, at 50.0 µM, hits give high values
In short: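 In this screen, a yeast mutant lacking normal mitotic checkpoint function is challenged with compound. Relative growth versus vehicle gives the inhibition value.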

[6] = NCI Yeast Anticancer Drug Screen. Data for the mlh1 rad18 strain (AID 175); conditions: S. cerevisiae mlh1 rad18 strain growth inhibition; at 50.0 µM; hits give high values
In short: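 Growth inhibition of the yeast strain was measured after compound exposure and expressed relative to vehicle-treated controls. The strain carries defined defects in DNA damage repair.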

Measured: growth inhibition

O=C(c1ccccc1)c1ccccc1O
inactive: [1] -16.6% | [2] -10.7% | [3] 11.4% | [4] 6.95% | [5] 10.7% | [6] 2.9%

CC(C)(C)C(C(N)=O)C(C)(C)C
inactive: [1] 4.4% | [2] 2.6% | [3] -6.1% | [4] 14.4% | [5] 10.8% | [6] -19.6%

CC(C)c1ccc2c(c1)CCC1C2(C)CCCC1(C)C(O)c1ccccc1 (configuration not stated)
inactive: [1] 9.45% | [2] -6.65% | [3] 8.6% | [4] -17.1% | [5] 8.05% | [6] 32.1%

C=CC1CCC[N+]1(CC(=O)OCC)Cc1ccccc1 (configuration not stated)
inactive: [1] -15.2% | [2] -13.9% | [3] -25.2% | [4] 3.7% | [5] -2.15% | [6] -10.8%

C[N+](C)(N)c1nc(N)c(C#N)c(C#N)c1C#N
inactive: [1] 13.6% | [2] -18.7% | [3] -10.9% | [4] -24.4% | [5] 5.1% | [6] 13.8%

Cn1c(N)nc2c1c(=O)[nH]c(=O)n2C
inactive: [1] 12.6% | [2] -0.75% | [3] 5.25% | [4] 13.2% | [5] -19.4% | [6] 21.8%

COc1cccc(CCN(CCOC(N)=O)CCOC(N)=O)c1OC
inactive: [1] -10.1% | [2] -5.25% | [3] 2.9% | [4] -7.35% | [5] -4.85% | [6] -2.65%

CC(C)OC(CCCl)c1ccc(Cl)cc1 (configuration not stated)
inactive: [1] -7% | [2] -9.2% | [3] -22.1% | [4] 7.2% | [5] -37.6% | [6] -2.25%

CCc1[nH]c(=O)c2oc3cc4ccccc4cc3c2c1C(=O)O
inactive: [1] -43.9% | [2] -35.5% | [3] -55.6% | [4] -29.4% | [5] -17.8% | [6] -70.3%

CN(CCCn1ccnc1[N+](=O)[O-])CCCn1ccnc1[N+](=O)[O-]
inactive: [1] -28.1% | [2] -12.6% | [3] -0.35% | [4] 3.85% | [5] -5.05% | [6] 11.6%

N#C/C(=C/N1CCNC1=S)C(N)=O
inactive: [1] 4.95% | [2] 5% | [3] 9.5% | [4] 23.9% | [5] -2.8% | [6] 12.4%

CC(=N\N=C(c1ccccc1)c1ccccc1)/C(C)=N/N=C(c1ccccc1)c1ccccc1
inactive: [1] -22.1% | [2] -8.15% | [3] -13.8% | [4] -9% | [5] -1.15% | [6] -17.8%

Cc1ccc[n+](CCCCCCCC[n+]2cccc(C)c2)c1
inactive: [1] 54.7% | [2] 2.7% | [3] 44.4% | [4] -2.25% | [5] 3.4% | [6] 33.2%

CCCCCC(=O)Nc1ccccc1
inactive: [1] 4.95% | [2] -6.3% | [3] 1.7% | [4] -29.4% | [5] -10.9% | [6] -3.25%

COc1ccc2c(c1OC)C(Cc1ccccc1)N1CCc3cc4c(cc3C1C2)OCO4 (configuration not stated)
inactive: [1] 21.4% | [2] 59% | [3] 48% | [4] 50.8% | [5] 51.6%
active: [6] 77.8%

Nc1ccc2[nH]c(=O)c(=O)[nH]c2c1
inactive: [1] 2% | [2] 14.7% | [3] -24.1% | [4] 4.95% | [5] 1.1% | [6] 14.8%

CCc1c(O)cc(=O)oc1-c1ccc(OC)c(OC)c1
inactive: [1] 21% | [2] -16.2% | [3] 2.15% | [4] 6.05% | [5] -6.9% | [6] -26.6%

O=[n+]1c2c(n([O-])c3cc(Cl)c(Cl)cc31)CCCC2
inactive: [1] 11.8% | [2] 11.2% | [3] 17.5% | [4] -2% | [5] 25.9% | [6] 4.9%

O=C(O)/C(=C\c1cc2c(cc1[N+](=O)[O-])OCO2)c1ccccc1
inactive: [1] 3.8% | [2] -5.35% | [3] 6.8% | [4] -41% | [5] -22.9% | [6] 17.9%

C(=C/c1ccccc1)/CNCCNC/C=C/c1ccccc1
inactive: [1] 46.1% | [2] 22.6% | [3] 40.8% | [4] 35% | [5] 35.3% | [6] 47.5%

COc1ccc(/C(=C/n2ccnc2)C(O)c2ccc(OC)c(OC)c2)cc1OC (configuration not stated)
inactive: [1] -16.5% | [2] -11.8% | [3] -31.8% | [4] -2.25% | [5] -2.8% | [6] -11.3%

CCCCCCCCCCCCCCCCc1c(C)nc(N(C)C)oc1=O
inactive: [1] 18.8% | [2] 23% | [3] -4.4% | [4] 8.2% | [5] 21.1% | [6] 2.25%

O=C(OC1COC(OCc2ccccc2)C(OC(=O)c2ccccc2)C1OC(=O)c1ccccc1)c1ccccc1 (configuration not stated)
inactive: [1] 8% | [2] -24.4% | [3] 3.1% | [4] -30.3% | [5] 0.4% | [6] 2.75%

C[N+](C)(C)c1ccc(C(=O)[O-])cc1
inactive: [1] 3.55% | [2] 18.8% | [3] -0.4% | [4] 0.55% | [5] 16% | [6] 8.1%

CC1(C)C(OS(C)(=O)=O)C(C)(C)C1OS(C)(=O)=O (configuration not stated)
inactive: [1] 3.75% | [2] -20.6% | [3] 13.7% | [4] 9.45% | [5] 8.4% | [6] -12.9%

CCCCOC(=O)NC(C)=O
inactive: [1] -14.1% | [2] -18.9% | [3] -15.2% | [4] -11.6% | [5] -1.55% | [6] -16.1%

COc1ccccc1C/C(=N/O)c1ccccc1OC
inactive: [1] 3.65% | [2] -2.8% | [3] 14.1% | [4] 15.6% | [5] -3.8% | [6] 4.35%

O=C(Cc1ccccc1)NCc1ccccc1
inactive: [1] -1.7% | [2] -7.15% | [3] 13.9% | [4] -3.3% | [5] 2.55% | [6] 8.7%

COC(=O)Oc1ccccc1C(=O)O
inactive: [1] -25.2% | [2] -22.6% | [3] -15.6% | [4] 0.2% | [5] -24.6% | [6] -5.55%

CN(C)CCC(c1ccccc1)c1ccccc1
inactive: [1] -22.4% | [2] -2.85% | [3] 13.7% | [4] -13.6% | [5] 14.7% | [6] -5.8%

CS(=O)(=O)OCCCCOS(=O)(=O)CF
inactive: [1] -36.9% | [2] -35% | [3] -31.4% | [4] -14.2% | [5] -8.7% | [6] -20%

COc1ccc(C(=O)Nc2ccccc2)cc1
inactive: [1] 7.45% | [2] 8.7% | [3] -0.3% | [4] 6.25% | [5] -1.2% | [6] -4.65%

CCCC(=O)Oc1ccc(Cl)cc1C
inactive: [1] -2.3% | [2] -1.05% | [3] 2.85% | [4] -57.6% | [5] -13.6% | [6] -3.85%

O=C(O)CNC(CO)(CO)CO
inactive: [1] -55% | [2] -60.8% | [3] -36% | [4] -19.8% | [5] -10.8% | [6] -43%

COc1ccc(C(=O)N/N=C/c2cccc(OC)c2OC)cc1
inactive: [1] -6.3% | [2] -4.75% | [3] -20.1% | [4] -26.2% | [5] 13.1% | [6] -41.8%

CN1CCCCC(C#N)(c2ccccc2)CC1 (configuration not stated)
inactive: [1] -5.25% | [2] 14.1% | [3] 7.85% | [4] -2.2% | [5] 0.8% | [6] 21.4%

Cc1ccc2c(-c3ccc4ccccc4c3)c3ccccc3cc2c1
inactive: [1] 7.7% | [2] -10.2% | [3] -2.8% | [4] -12.6% | [5] -2.35% | [6] -40.5%

CCCCOC(=O)C1CSSCC(NC(C)=O)C(=O)N1 (configuration not stated)
inactive: [1] -2.05% | [2] -7.35% | [3] 1.5% | [4] -16.5% | [5] -7.2% | [6] -6.95%

N#CCc1ccccc1C(C#N)C(=O)CCC(=O)C(C#N)c1ccccc1CC#N (configuration not stated)
inactive: [1] 45.6% | [2] 26.1% | [3] 22.6% | [4] -28.4% | [5] 6.75% | [6] 44.7%

CCOc1cc2c(cc1C(CC)c1ccccc1)OCO2 (configuration not stated)
inactive: [1] 6.75% | [2] 12.6% | [3] 9.75% | [4] 3% | [5] 17.6% | [6] 14.7%

CC1=CC(OC2CCCCO2)CC(C)(C)C1 (configuration not stated)
inactive: [1] -5.2% | [2] -3% | [3] -11% | [4] -16.4% | [5] 0.05% | [6] -5.15%

O=S(=O)(Cl)c1cc(Cl)ccc1Cl
inactive: [1] 24.8% | [2] -19.8% | [3] -17.1% | [4] -72.2% | [5] -3.6% | [6] -4.1%
